Here are results for 16 compounds from PubChem BioAssay (EPA / NIEHS).

The AC50 is the midpoint of the concentration-response curve, whichever way the signal moves.

Activity calls are given as the source filed them. How the source made its calls: active means hit-call score of the fitted dose curve at least 0.9, where 1 is the maximum; inactive means score below 0.9.

Conditions in all cases: primary human HUVEC with PBMC; actives raise or lower the signal
Read-out in experiment [1]: Macrophage colony-stimulating factor (MCSF), CSF1 (gene 1435)
Put plainly: BSK_LPS_MCSF: BioMAP Diversity Plus: LPS Assay for Macrophage colony-stimulating factor (MCSF) Biomarker Activity (AID 2283083). The essentials:
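HUVEC + PBMC co-culture (human primary), 24 h post-dose; M-CSF by ELISA; gain/loss of signal fitted bidirectionally vs DMSO baseline.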

Read-out in experiment [2]: Tissue Factor, F3 (gene 2152)
Put plainly: BSK_LPS_TissueFactor: BioMAP Diversity Plus: LPS Assay for Tissue Factor Biomarker Activity (AID 2283084). In a few lines:
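HUVEC/PBMC co-culture, LPS-activated; CD142 ELISA read 24 h post-dose; bidirectional curve fit vs DMSO negative control.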

Read-out in experiment [3]: Tumor necrosis factor (Homo sapiens) (UniProt P01375)
Put plainly: BSK_LPS_TNFa: BioMAP Diversity Plus: LPS Assay for Tumour Necrosis Factor alpha (TNFa) Biomarker Activity (AID 2283085).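 On AC50: TNFa protein level quantified by ELISA in the co-culture.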 In a few lines:
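TNFa was quantified by ELISA in LPS-activated co-cultures of human endothelial cells and PBMC, 24 h post-dosing. Both increases and decreases versus DMSO were fitted.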

Read-out in experiment [4]: Vascular cell adhesion molecule 1 (VCAM1), VCAM1 (gene 7412)
Put plainly: BSK_LPS_VCAM1: BioMAP Diversity Plus: LPS Assay for Vascular cell adhesion molecule 1 (VCAM1) Biomarker Activity (AID 2283086). The essentials: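 VCAM-1 quantified by ELISA in an LPS-activated co-culture of human endothelial cells and peripheral blood mononuclear cells, read 24 h post-treatment. Fitted in both directions versus DMSO; parallel SRB staining flags overt cytotoxicity.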

Read-out in experiment [5]: CD38, CD38 (gene 952)
The experiment in a line: BSK_SAg_CD38: BioMAP Diversity Plus: SAg Assay for CD38 Biomarker Activity (AID 2283087). In a few lines: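 CD38 quantified by ELISA (fluorescence) in a superantigen-activated endothelial cell–PBMC co-culture at 24 h post-dose. Activity fitted in both directions relative to DMSO; parallel SRB and Alamar Blue cytotoxicity read-outs.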

Read-out in experiment [6]: CD40, CD40 (gene 958)
The experiment in a line: BSK_SAg_CD40: BioMAP Diversity Plus: SAg Assay for CD40 Biomarker Activity (AID 2283088). The essentials: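 HUVEC/PBMC co-culture, 24 h post-dose; CD40 by ELISA, fluorescence intensity; bidirectional fit vs DMSO negative control.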

Read-out in experiment [7]: CD69, CD69 (gene 969)
The experiment in a line: BSK_SAg_CD69: BioMAP Diversity Plus: SAg Assay for CD69 Biomarker Activity (AID 2283089).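 On AC50: cell surface CD69 protein quantified by ELISA with fluorescence detection.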 The essentials:
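HUVEC co-cultured with PBMC were dosed with chemical, and CD69 was measured by ELISA with fluorescence read-out 24 h later. Bidirectional curve fitting used DMSO as negative control and activity baseline.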

Read-out in experiment [8]: Monocyte Chemoattractant Protein-1 (MCP1), CCL2 (gene 6347)
The experiment in a line: BSK_SAg_MCP1: BioMAP Diversity Plus: SAg Assay for Monocyte Chemoattractant Protein-1 (MCP1) Biomarker Activity (AID 2283090). In a few lines: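 Values derive from bidirectional fitting of ELISA-measured MCP1 against DMSO controls. Readings were taken 24 h after dosing human vascular endothelial cells co-cultured with peripheral blood mononuclear cells under superantigen stimulation.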

Read-out in experiment [9]: E-selectin (Homo sapiens) (UniProt P16581)
Put plainly: BSK_SAg_Eselectin: BioMAP Diversity Plus: SAg Assay for Eselectin Biomarker Activity (AID 2283091). The essentials:
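E-selectin ELISA readout at 24 h post-dosing in human umbilical vein endothelial cell/PBMC co-culture; gain or loss of signal fitted relative to DMSO baseline.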

Read-out in experiment [10]: Monokine induced gamma interferon (MIG), CXCL9 (gene 4283)
Put plainly: BSK_SAg_MIG: BioMAP Diversity Plus: SAg Assay for Monokine induced gamma interferon (MIG) Biomarker Activity (AID 2283092). The essentials: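 HUVEC plus human PBMC co-culture, chemicals dosed and MIG (CXCL9) quantified by ELISA at 24 h. Bidirectional curve fitting against DMSO as negative control and baseline, so both gain and loss of signal count as activity.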

Tumor necrosis factor (Homo sapiens), sequence (P01375 whole entry, looked up): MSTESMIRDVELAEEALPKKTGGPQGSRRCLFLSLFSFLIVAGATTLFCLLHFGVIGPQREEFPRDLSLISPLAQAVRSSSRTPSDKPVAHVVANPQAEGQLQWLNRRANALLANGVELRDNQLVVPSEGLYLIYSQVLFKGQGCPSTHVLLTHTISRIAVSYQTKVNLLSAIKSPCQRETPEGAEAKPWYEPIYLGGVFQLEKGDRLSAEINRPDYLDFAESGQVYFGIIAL
E-selectin (Homo sapiens), sequence (P16581 whole entry, looked up): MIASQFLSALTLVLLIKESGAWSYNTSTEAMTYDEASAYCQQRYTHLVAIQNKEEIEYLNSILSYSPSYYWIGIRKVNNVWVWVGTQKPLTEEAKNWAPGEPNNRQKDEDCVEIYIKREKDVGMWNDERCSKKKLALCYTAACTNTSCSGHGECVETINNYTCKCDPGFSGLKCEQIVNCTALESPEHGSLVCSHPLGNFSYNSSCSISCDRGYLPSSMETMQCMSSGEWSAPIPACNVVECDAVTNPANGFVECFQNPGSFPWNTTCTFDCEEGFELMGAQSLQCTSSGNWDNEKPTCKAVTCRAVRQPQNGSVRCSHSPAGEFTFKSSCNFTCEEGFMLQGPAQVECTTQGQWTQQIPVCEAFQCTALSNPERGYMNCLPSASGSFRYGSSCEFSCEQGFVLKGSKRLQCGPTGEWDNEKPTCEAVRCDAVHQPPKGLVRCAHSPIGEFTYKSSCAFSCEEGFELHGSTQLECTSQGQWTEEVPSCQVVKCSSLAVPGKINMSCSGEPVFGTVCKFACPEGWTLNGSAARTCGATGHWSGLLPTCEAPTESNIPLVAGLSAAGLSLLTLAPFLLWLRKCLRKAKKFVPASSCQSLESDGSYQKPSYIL

As for `C#CCOC(=O)/C=C(C)/C=C/CC(C)CCCC(C)C` (centres undefined), the result in experiment [1], in [2], in experiment [3], in experiment [4], in [5] and in [6] was inactive. For the same compound, the result in experiment [8], in experiment [9] and in [10] was inactive. Besides, the AC50 in experiment [7] was 20 µM (active).
With `O=C(N[C@H]1CN2CCC1CC2)c1ccc2c(c1)OCCO2`, the result in experiment [1], in experiment [2], in experiment [3], in [5], in [6] and in [7] was inactive. The result in [8], in experiment [9] and in experiment [10] was inactive.
Turning to `O=S(=O)(C(Cl)(Cl)Cl)C(Cl)(Cl)Cl`, the AC50 was 1.83 µM (active) in experiment [1]; 3.21 µM (active) in [2]; 2.28 µM (active) in [4]; 2.64 µM (active) in [5]; 2.74 µM (active) in [6]; 3.57 µM (active) in [7]. The AC50 in [8] was 4.17 µM (active); in [9] it was 3.13 µM (active); in [10] it was 7.79 µM (active). Moreover, in experiment [3], the result was inactive.
Regarding `CC(C)(C)c1ccccc1O`, the result in experiment [1], in [2], in experiment [3], in [4], in experiment [5] and in experiment [6] was inactive. The outcome in experiment [7], in experiment [8], in [9] and in [10] was inactive.
For `O=S(=O)(c1ccc(Cl)cc1)c1cc(Cl)c(Cl)cc1Cl`, the outcome in experiment [1], in experiment [2], in [3], in experiment [4], in [6] and in experiment [7] was inactive. For the same compound, the outcome in experiment [8], in experiment [9] and in experiment [10] was inactive. In experiment [5], the AC50 is 3.97 µM (active).
Take `Cc1ccccc1OP(=O)(Oc1ccccc1C)Oc1ccccc1C`: the AC50 in [1] was 11.2 µM (active); in experiment [2], 27.5 µM (active); in experiment [4], 11.4 µM (active); in experiment [5] it was 28.9 µM (active); in [6] it was 12.5 µM (active); in [7], 13.8 µM (active). In addition, the AC50 in experiment [8] was 14.8 µM (active); in [9], 30.6 µM (active); in [10], 33.6 µM (active). Moreover, the result in experiment [3] was inactive.
Regarding `CC(C=O)Cc1ccc2c(c1)OCO2` (centres undefined), the result in experiment [1], in experiment [2], in [3], in experiment [4], in experiment [5] and in experiment [6] was inactive. Moreover, the outcome in experiment [7], in experiment [8], in experiment [9] and in [10] was inactive.
Turning to `O=[N+]([O-])c1cccc2ccccc12`, the outcome in experiment [1], in experiment [2], in experiment [3], in experiment [4], in experiment [5] and in experiment [6] was inactive. The outcome in [7], in [8], in experiment [9] and in [10] was inactive.
Regarding `C=CC(Cl)CCl` (centres undefined), the outcome in [1], in experiment [2], in [3], in experiment [4], in [5] and in experiment [7] was inactive. Also, the outcome in [8], in experiment [9] and in experiment [10] was inactive. Further, the AC50 in experiment [6] was 0.478 µM (active).
As to `N#Cc1cccnc1`, the result in experiment [1], in [2], in experiment [3], in experiment [4], in experiment [5] and in [6] was inactive. Also, the result in [7], in experiment [8], in experiment [9] and in [10] was inactive.
Regarding `OCCCCO`, the outcome in [1], in experiment [2], in experiment [3], in experiment [4], in experiment [5] and in [6] was inactive. Also, the result in [7], in experiment [8], in experiment [9] and in [10] was inactive.
As for `CCOC(=O)CC(=O)CCl`, the AC50 in [1] is 20 µM (active); in experiment [2] it was 33.1 µM (active); in experiment [3], 34.9 µM (active); in experiment [4] it was 7.27 µM (active); in experiment [5], 24.6 µM (active); in experiment [6], 20 µM (active). Moreover, the AC50 is 27 µM (active) in experiment [7], 20 µM (active) in [8] and 20 µM (active) in experiment [9]. Further, the outcome in [10] was inactive.
As for `Oc1cccc(-c2ccccc2)c1`, the outcome in experiment [1], in experiment [3], in [5], in [7] and in [10] was inactive. Also, the AC50 in [2] is 33.3 µM (active); in [4] it was 20 µM (active); in [6] it was 30.8 µM (active); in experiment [8] it was 20 µM (active); in experiment [9], 33.6 µM (active).
On to `Cc1cc(Cl)ccc1N`, for which the result in experiment [1], in [2], in [3], in experiment [4], in experiment [5] and in experiment [6] was inactive. Also, the outcome in experiment [7], in experiment [8], in experiment [9] and in experiment [10] was inactive.
With `Cc1cc(Cl)ccc1OC(C)C(=O)O` (centres undefined), the outcome in experiment [1], in experiment [2], in [3], in [4], in experiment [5] and in experiment [6] was inactive. For the same compound, the result in experiment [7], in [8], in [9] and in experiment [10] was inactive.
Consider `C[C@]12CC[C@@H](O)C[C@@H]1CC[C@@H]1[C@@H]2CC[C@]2(C)C(=O)CC[C@@H]12`, for which the result in experiment [1], in [2], in experiment [3], in experiment [4], in experiment [5] and in experiment [6] was inactive. In addition, the result in [7], in experiment [8], in experiment [9] and in [10] was inactive.
